From the supplement of paper PMC10849652
About 7,900 targets were measured; listed, in parts, are those with a hit and a random draw of the rest. About 0.6% of all pairs of compound and target were hits. Unmarked numbers belong to inactive results.

Experiments:
Experiment in all cases: log2 fold change, soluble protein after heating vs DMSO (PISA); higher = thermal stabilisation; K562 cells, 10 uM, 30 min; active = over 0.2 and 3.5 SD of the protein, either way, in both replicates (recomputed)
[1] = compound: CS(=O)(=O)c1ccc(-c2cnc(N)c(C(=O)Nc3ccccc3)n2)cc1
Summary of the method: (§1)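 Quantification of soluble protein used TMTpro 16plex LC-MS/MS, with channel sums equalised. Samples were the supernatant after 21,000xg for 90 min of pooled aliquots from K562 cells (2×10^6 cells/mL) treated with 10 μM compound for 30 min, heated for 3 min over 48°C-58°C, and extracted in PBS with 0.5% NP-40 at 4°C. Values, from duplicates, describe thermal stability against control samples on a log2 fold-change scale.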

crizotinib = compound: C[C@@H](Oc1cc(-c2cnn(C3CCNCC3)c2)cnc1N)c1c(Cl)ccc(F)c1Cl [crizotinib]
Summary of the method: as §1

[2] = compound: C[C@@H]1COCCN1C2=NC(=NC(=C2)C3(CC3)S(=O)(=O)C)C4=C5C=CNC5=CC=C4
Summary of the method: as §1

[3] = compound: C[C@H](C1=CC=C(C=C1)C(=O)NC2=C3C=CNC3=NC=C2)N
Summary of the method: as §1

duvelisib = compound: C[C@H](Nc1ncnc2nc[nH]c12)c1cc2cccc(Cl)c2c(=O)n1-c1ccccc1 [duvelisib]
Summary of the method: as §1

gandotinib = compound: Cc1cc(Nc2cc(CN3CCOCC3)c3nc(C)c(Cc4ccc(Cl)cc4F)n3n2)n[nH]1 [gandotinib]
Summary of the method: as §1

tozasertib = compound: Cc1cc(Nc2cc(N3CCN(C)CC3)nc(Sc3ccc(NC(=O)C4CC4)cc3)n2)n[nH]1 [tozasertib]
Summary of the method: as §1

[4] = compound: Cc1cc(SCc2sc(-c3ccc(C(F)(F)F)cc3)nc2C)ccc1OCC(=O)O
Summary of the method: as §1

doramapimod = compound: Cc1ccc(-n2nc(C(C)(C)C)cc2NC(=O)Nc2ccc(OCCN3CCOCC3)c3ccccc23)cc1 [doramapimod]
Summary of the method: as §1

ispinesib = compound: Cc1ccc(C(=O)N(CCCN)[C@@H](c2nc3cc(Cl)ccc3c(=O)n2Cc2ccccc2)C(C)C)cc1 [ispinesib]
Summary of the method: as §1

bafetinib = compound: Cc1ccc(NC(=O)c2ccc(CN3CC[C@H](N(C)C)C3)c(C(F)(F)F)c2)cc1Nc1nccc(-c2cncnc2)n1 [bafetinib]
Summary of the method: as §1

[5] = compound: Cc1cccc(CC(=O)N2CCc3c2ccc(-c2cn(C)c4ncnc(N)c24)c3F)n1
Summary of the method: as §1

nilotinib = compound: Cc1cn(-c2cc(NC(=O)c3ccc(C)c(Nc4nccc(-c5cccnc5)n4)c3)cc(C(F)(F)F)c2)cn1 [nilotinib]
Summary of the method: as §1

[6] = compound: Cc1nc(Nc2n[nH]c3c2CN(C(=O)N[C@H](CN(C)C)c2ccccc2)C3(C)C)c2sccc2n1
Summary of the method: as §1

dasatinib = compound: Cc1nc(Nc2ncc(C(=O)Nc3c(C)cccc3Cl)s2)cc(N2CCN(CCO)CC2)n1 [dasatinib]
Summary of the method: as §1

[7] = compound: Cc1ncc(-c2ccnc(Nc3ccc(S(C)(=O)=O)cc3)n2)n1C(C)C
Summary of the method: as §1

[8] = compound: Cn1cc(-c2ccc3c(c2)CCN3C(=O)Cc2cccc(C(F)(F)F)c2)c2c(N)ncnc21
Summary of the method: as §1

[9] = compound: Cn1cc(-c2ccc3nnc(C(F)(F)c4ccc5ncccc5c4)n3n2)cn1
Summary of the method: as §1

tipifarnib = compound: Cn1cncc1[C@@](N)(c1ccc(Cl)cc1)c1ccc2c(c1)c(-c1cccc(Cl)c1)cc(=O)n2C [tipifarnib]
Summary of the method: as §1

mubritinib = compound: FC(F)(F)c1ccc(/C=C/c2nc(COc3ccc(CCCCn4ccnn4)cc3)co2)cc1 [mubritinib]
Summary of the method: as §1

Chain of UniProt P23368 (P23368 whole entry, looked up): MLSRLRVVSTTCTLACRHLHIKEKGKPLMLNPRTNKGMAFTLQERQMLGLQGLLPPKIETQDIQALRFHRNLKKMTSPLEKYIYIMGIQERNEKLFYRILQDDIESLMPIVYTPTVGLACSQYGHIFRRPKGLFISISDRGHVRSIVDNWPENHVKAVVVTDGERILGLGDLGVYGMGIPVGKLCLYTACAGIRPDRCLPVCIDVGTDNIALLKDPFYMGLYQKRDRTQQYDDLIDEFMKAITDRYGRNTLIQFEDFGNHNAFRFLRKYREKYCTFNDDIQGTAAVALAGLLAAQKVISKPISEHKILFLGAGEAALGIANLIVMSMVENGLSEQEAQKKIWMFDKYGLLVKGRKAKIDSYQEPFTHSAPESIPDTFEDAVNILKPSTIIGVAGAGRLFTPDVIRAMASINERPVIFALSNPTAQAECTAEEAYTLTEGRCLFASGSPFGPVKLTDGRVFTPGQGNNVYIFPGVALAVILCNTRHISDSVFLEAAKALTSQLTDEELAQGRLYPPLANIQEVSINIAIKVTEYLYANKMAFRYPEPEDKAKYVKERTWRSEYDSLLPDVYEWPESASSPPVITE
Chain of UniProt Q9H1H9 (Q9H1H9 whole entry, looked up): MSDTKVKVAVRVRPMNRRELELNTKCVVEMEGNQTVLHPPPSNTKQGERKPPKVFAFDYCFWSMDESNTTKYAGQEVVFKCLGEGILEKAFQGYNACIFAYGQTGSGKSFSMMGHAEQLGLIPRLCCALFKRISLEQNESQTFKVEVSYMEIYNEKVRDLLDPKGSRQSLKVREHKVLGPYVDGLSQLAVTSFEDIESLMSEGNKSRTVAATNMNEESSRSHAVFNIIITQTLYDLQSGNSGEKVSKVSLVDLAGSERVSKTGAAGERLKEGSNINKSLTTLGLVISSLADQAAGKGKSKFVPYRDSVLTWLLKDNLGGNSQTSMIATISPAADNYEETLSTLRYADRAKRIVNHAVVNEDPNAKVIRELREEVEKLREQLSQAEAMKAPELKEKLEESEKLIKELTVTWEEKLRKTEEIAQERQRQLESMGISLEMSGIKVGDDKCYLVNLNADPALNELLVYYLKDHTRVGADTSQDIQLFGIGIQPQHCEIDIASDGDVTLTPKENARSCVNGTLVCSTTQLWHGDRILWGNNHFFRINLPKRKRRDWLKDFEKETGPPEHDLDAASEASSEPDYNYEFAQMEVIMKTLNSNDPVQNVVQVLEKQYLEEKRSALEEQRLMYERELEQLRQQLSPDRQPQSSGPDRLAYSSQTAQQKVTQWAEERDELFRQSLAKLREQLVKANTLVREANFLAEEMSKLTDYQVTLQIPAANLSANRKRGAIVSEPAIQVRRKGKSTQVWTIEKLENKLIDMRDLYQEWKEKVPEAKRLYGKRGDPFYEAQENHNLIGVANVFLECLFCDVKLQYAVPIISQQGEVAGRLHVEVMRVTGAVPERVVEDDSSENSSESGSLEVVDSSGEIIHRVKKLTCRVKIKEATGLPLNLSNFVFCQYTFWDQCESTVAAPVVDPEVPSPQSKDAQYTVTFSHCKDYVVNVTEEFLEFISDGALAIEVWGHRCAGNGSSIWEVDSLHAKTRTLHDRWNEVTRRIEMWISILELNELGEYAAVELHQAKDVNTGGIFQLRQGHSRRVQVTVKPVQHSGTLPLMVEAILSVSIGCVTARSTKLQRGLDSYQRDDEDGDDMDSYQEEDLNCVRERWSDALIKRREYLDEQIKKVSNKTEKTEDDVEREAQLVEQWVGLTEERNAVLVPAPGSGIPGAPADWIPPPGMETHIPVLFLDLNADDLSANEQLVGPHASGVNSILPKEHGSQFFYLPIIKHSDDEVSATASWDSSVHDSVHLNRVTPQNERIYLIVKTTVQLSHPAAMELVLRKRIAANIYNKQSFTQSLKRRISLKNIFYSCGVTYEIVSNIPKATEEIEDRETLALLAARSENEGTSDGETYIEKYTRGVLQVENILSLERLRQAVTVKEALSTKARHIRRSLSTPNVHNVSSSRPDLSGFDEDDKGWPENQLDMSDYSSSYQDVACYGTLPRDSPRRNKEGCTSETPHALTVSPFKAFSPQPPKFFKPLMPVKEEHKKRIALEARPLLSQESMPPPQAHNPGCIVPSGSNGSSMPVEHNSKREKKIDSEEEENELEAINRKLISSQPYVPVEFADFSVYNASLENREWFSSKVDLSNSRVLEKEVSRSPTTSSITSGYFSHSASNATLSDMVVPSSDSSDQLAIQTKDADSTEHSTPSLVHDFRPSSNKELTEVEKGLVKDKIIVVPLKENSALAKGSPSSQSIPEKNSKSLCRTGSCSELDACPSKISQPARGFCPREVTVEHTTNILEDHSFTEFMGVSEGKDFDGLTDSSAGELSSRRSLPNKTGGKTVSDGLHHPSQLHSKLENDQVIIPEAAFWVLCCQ
Chain of UniProt P49441 (P49441 whole entry, looked up): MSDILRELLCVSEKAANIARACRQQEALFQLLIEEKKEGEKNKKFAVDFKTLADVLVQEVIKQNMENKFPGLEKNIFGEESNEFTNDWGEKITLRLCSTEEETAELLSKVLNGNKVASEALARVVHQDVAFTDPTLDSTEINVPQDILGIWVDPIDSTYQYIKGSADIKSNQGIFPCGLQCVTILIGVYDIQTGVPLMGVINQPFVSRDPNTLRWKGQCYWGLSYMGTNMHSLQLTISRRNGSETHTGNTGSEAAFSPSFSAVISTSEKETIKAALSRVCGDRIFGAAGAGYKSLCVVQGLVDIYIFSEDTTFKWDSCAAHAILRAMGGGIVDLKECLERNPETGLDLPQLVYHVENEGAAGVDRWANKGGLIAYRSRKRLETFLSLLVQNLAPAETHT
Chain of UniProt O14880 (O14880 whole entry, looked up): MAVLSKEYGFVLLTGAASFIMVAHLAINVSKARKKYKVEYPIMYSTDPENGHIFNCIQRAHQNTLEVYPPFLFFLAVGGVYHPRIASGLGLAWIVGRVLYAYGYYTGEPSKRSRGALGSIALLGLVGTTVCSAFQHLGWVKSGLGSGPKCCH
Chain of UniProt P33947 (P33947 whole entry, looked up): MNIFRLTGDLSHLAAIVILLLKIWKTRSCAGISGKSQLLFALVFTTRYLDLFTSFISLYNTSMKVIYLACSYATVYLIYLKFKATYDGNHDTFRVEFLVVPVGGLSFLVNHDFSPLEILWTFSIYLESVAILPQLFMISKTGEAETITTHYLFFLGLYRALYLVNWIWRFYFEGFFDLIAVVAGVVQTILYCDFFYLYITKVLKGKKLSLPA
Chain of UniProt P10620 (P10620 whole entry, looked up): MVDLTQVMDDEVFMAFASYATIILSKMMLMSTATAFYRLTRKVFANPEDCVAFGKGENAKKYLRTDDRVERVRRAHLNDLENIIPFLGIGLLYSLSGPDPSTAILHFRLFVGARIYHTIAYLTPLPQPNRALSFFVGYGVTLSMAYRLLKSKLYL
Chain of UniProt Q9BRT3 (Q9BRT3 whole entry, looked up): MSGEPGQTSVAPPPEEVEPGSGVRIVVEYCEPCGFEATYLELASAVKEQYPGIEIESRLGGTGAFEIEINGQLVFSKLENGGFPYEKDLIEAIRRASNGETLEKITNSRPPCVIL
Chain of UniProt P52732 (P52732 whole entry, looked up): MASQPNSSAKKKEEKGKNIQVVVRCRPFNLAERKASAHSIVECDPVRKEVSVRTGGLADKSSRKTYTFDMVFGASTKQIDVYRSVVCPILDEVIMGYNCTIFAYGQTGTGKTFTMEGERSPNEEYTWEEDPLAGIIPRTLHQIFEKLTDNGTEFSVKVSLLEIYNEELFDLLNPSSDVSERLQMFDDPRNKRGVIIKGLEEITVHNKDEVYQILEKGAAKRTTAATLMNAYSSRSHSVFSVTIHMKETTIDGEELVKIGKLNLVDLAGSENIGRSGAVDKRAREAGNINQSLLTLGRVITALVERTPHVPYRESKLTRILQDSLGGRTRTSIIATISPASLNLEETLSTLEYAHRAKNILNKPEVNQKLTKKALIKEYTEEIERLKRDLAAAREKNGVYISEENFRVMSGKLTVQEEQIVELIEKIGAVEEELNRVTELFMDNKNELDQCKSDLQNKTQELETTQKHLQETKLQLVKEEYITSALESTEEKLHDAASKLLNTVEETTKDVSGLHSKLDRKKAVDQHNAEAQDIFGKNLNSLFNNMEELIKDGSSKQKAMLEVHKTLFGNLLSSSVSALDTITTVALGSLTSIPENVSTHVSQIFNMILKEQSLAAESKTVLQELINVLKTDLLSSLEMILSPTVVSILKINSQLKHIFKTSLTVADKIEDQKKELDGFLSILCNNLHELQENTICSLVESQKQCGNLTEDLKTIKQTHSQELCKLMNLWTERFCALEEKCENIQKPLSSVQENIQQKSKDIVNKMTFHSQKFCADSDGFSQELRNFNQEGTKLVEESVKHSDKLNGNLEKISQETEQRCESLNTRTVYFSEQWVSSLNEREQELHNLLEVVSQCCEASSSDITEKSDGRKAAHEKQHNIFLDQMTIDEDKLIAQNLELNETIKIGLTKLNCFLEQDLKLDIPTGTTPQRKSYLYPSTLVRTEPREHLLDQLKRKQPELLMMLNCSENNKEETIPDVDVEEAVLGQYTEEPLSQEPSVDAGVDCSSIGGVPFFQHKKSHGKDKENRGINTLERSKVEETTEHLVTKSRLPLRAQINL
Chain of UniProt O14733 (O14733 whole entry, looked up): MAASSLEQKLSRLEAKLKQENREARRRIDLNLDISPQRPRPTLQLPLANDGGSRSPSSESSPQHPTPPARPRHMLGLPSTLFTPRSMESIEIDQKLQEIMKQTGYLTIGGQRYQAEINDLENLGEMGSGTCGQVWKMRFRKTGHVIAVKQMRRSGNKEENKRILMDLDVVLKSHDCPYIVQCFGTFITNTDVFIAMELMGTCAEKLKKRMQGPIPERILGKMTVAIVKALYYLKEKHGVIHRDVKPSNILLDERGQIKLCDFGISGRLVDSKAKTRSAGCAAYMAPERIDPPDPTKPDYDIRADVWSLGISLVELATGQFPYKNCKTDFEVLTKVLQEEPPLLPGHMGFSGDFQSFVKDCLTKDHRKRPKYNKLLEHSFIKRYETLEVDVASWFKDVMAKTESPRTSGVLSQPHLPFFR

| Target | log2 fold change [1] | log2 fold change (crizotinib) | log2 fold change [2] | log2 fold change [3] | log2 fold change (duvelisib) | log2 fold change (gandotinib) | log2 fold change (tozasertib) | log2 fold change [4] | log2 fold change (doramapimod) | log2 fold change (ispinesib) | log2 fold change (bafetinib) | log2 fold change [5] | log2 fold change (nilotinib) | log2 fold change [6] | log2 fold change (dasatinib) | log2 fold change [7] | log2 fold change [8] | log2 fold change [9] | log2 fold change (tipifarnib) | log2 fold change (mubritinib) |
| --- | --- | --- | --- | --- | --- | --- | --- | --- | --- | --- | --- | --- | --- | --- | --- | --- | --- | --- | --- | --- |
| MAP2K1 (UniProt Q02750) | 0.055 | -0.019 | 0.088 | -0.092 | 0.059 | 0.005 | -0.009 | -0.038 | -0.05 | -0.009 | -0.026 | -0.039 | -0.015 | -0.052 | -0.063 | 0.008 | 0.023 | 0.021 | -0.024 | 0.015 |
| MAP3K4 isoform 2 (UniProt Q9Y6R4) | 0.012 | -0.256 (active) | 0.042 | -0.017 | 0.02 | -0.054 | 0.026 | 0 | 0.02 | 0.021 | -0.059 | -0.095 | 0.008 | 0.221 (active) | 0.534 (active) | 0.027 | -0.031 | 0.021 | -0.032 | 0.016 |
| MARK3 (UniProt P27448) | -0.042 | -0.394 (active) | -0.039 | 0.063 | -0.013 | -0.194 | -0.187 | 0.089 | 0.073 | -0.173 | 0.033 | 0.108 | -0.125 | -0.718 (active) | -0.104 | -0.11 | -0.062 | -0.046 | -0.013 | -0.075 |
| KLC2 (UniProt Q9H0B6) | 0.012 | -0.131 | 0.008 | -0.007 | 0.059 | -0.079 | -0.004 | 0.047 | -0.002 | -0.062 | 0.013 | 0.018 | -0.049 | -0.388 (active) | -0.07 | 0.025 | 0.05 | 0.046 | 0.031 | 0.009 |
| LSR (UniProt Q86X29) | 0.08 | 0.043 | 0.009 | -0.025 | 0.061 | -0.012 | -0.044 | -0.031 | 0.04 | 0.027 | 0.068 | -0.057 | 0.024 | -0.254 (active) | 0.003 | 0.009 | 0.072 | 0.018 | 0.011 | 0.01 |
| KDELR2 (UniProt P33947) | 0.056 | 0.035 | 0.205 | -0.096 | 0.099 | -0.107 | -0.027 | -0.007 | 0.016 | 0.016 | -0.088 | 0.072 | -0.069 | 0.035 | 0.097 | -0.082 | 0.194 | 0.264 | 0.125 | -0.049 |
| KIF13A (UniProt Q9H1H9) | 0.018 | 0.058 | 0.112 | 0.072 | 0.034 | -0.384 (active) | 0.065 | -0.009 | -0.011 | -0.003 | -0.033 | -0.095 | 0.012 | -0.01 | -0.044 | 0.008 | 0.029 | -0.032 | -0.014 | 0.024 |
| KIF11 (UniProt P52732) | 0.034 | -0.091 | -0.029 | 0.207 | -0.007 | -0.018 | 0.12 | 0.19 | 0.13 | 0.761 (active) | 0.043 | 0.044 | -0.057 | -0.031 | -0.075 | 0.088 | -0.06 | -0.002 | -0.078 | -0.025 |
| MIEN1 (UniProt Q9BRT3) | 0.03 | 0.152 | 0.314 (active) | -0.193 | 0.208 | 0.026 | 0.12 | 0.032 | 0.029 | 0.235 | 0.023 | -0.013 | -0.029 | -0.037 | -0.041 | -0.08 | 0.08 | 0.139 | 0.083 | 0.018 |
| KPNA6 (UniProt O60684) | -0.01 | -0.11 | -0.011 | 0.138 | 0 | -0.028 | 0.046 | 0.07 | 0.046 | -0.202 | -0.071 | 0.078 | -0.054 | -0.038 | -0.067 | 0.003 | -0.098 | -0.015 | -0.033 | -0.067 |
| MAP2K7 isoform 4 (UniProt O14733) | 0.017 | -0.112 | 0.003 | -0.003 | 0.018 | -0.055 | -0.057 | -0.038 | 0 | -0.051 | -0.086 | 0 | -0.035 | 0.025 | -0.075 | -0.039 | -0.006 | 0.02 | 0.027 | -0.018 |
| INPP1 (UniProt P49441) | 0.041 | -0.016 | -0.012 | -0.028 | 0.011 | -0.084 | 0.018 | -0.043 | -0.018 | 0.052 | 0.003 | 0.094 | -0.001 | 0.067 | 0.027 | 0.053 | 0.037 | 0.027 | -0.135 | 0.15 |
| ME2 (UniProt P23368) | -0.027 | 0.282 (active) | -0.048 | 0.009 | 0.043 | -0.016 | -0.001 | -0.002 | -0.016 | 0.334 (active) | -0.012 | -0.087 | 0.138 | 0.029 | -0.052 | -0.015 | -0.076 | 0.001 | 0.107 | -0.074 |
| MGST3 (UniProt O14880) | 0.058 | 0.119 | -0.013 | -0.075 | -0.002 | -0.006 | -0.018 | -0.054 | -0.031 | 0.03 | -0.085 | -0.002 | 0.01 | 0.012 | 0.069 | -0.056 | 0.004 | -0.026 | 0.019 | -0.094 |
| MGST1 (UniProt P10620) | -0.006 | 0.152 | -0.01 | -0.257 (active) | -0.042 | 0.044 | -0.111 | -0.123 | -0.053 | -0.027 | -0.001 | -0.053 | -0.006 | 0.078 | 0.084 | -0.039 | -0.013 | 0.014 | 0.131 | -0.005 |
| LMNB1 (UniProt P20700) | -0.01 | 0.038 | 0.108 | -0.172 | -0.018 | -0.03 | 0.096 | -0.022 | -0.003 | 0.041 | -0.089 | -0.004 | 0.037 | -0.11 | 0.092 | -0.117 | -0.059 | -0.074 | 0.105 | -0.069 |
